“And” between values parts separate entries of the source, which are not always exact repeats. Equal values may be shown once. Screen size: about 5,500 compounds; about 2,000 (36%) were called active. About 18% were inconclusive and are not listed. The list shows a part of the results. A number with no mark means an inactive call. Cut-off read from the data, not from the text of the source: active = normalized growth mostly below about 0.91 (no sharp cut-off); inconclusive = no clear call, values can overlap the other calls; inactive = mostly above about 0.92.
Test: chemical genetic growth profiling, strain panel (AID 1159580);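 note: tested at 20 µM; growth read once vehicle control cultures reached saturation at 30 °C; 1 = growth at the plate median or of vehicle wells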
Conditions: growth OD

O=C(O)c1cc([N+](=O)[O-])ccc1NCCCc1ccccc1
normalized growth (S. cerevisiae deletion strains, locus YAL013W, strain DEP1, stronger effect = lower value): 0.994 | normalized growth (S. cerevisiae deletion strains, locus YAL040C, strain CLN3, stronger effect = lower value): 0.958 | normalized growth (S. cerevisiae deletion strains, locus YBR021W, strain FUR4, stronger effect = lower value): 0.892 | normalized growth (S. cerevisiae deletion strains, locus YBR229C, strain ROT2, stronger effect = lower value): 0.959 | normalized growth (S. cerevisiae deletion strains, locus YCL029C, strain bik1, stronger effect = lower value): 0.931 | normalized growth (S. cerevisiae deletion strains, locus YCL061C, strain MRC1 (second series), stronger effect = lower value): 1.01 | normalized growth (S. cerevisiae deletion strains, locus YDL035C, strain GPR1, stronger effect = lower value): 0.953 | normalized growth (S. cerevisiae deletion strains, locus YDL074C, strain BRE1, stronger effect = lower value): 0.972 | normalized growth (S. cerevisiae deletion strains, locus YDL101C, strain DUN1, stronger effect = lower value): 0.984 | normalized growth (S. cerevisiae deletion strains, locus YDL134C, strain PPH21, stronger effect = lower value): 0.966 | normalized growth (S. cerevisiae deletion strains, locus YDL185W, strain tfp1, stronger effect = lower value): 0.868 (active) | normalized growth (S. cerevisiae deletion strains, locus YDL192W, strain arf1, stronger effect = lower value): 0.941 | normalized growth (S. cerevisiae deletion strains, locus YDR101C, strain arx1, stronger effect = lower value): 0.933 | normalized growth (S. cerevisiae deletion strains, locus YDR150W, strain NUM1, stronger effect = lower value): 1.01 | normalized growth (S. cerevisiae deletion strains, locus YDR162C, strain NBP2, stronger effect = lower value): 0.953 | normalized growth (S. cerevisiae deletion strains, locus YDR318W, strain mcm21, stronger effect = lower value): 0.939 | normalized growth (S. cerevisiae deletion strains, locus YDR363W, strain ESC2, stronger effect = lower value): 0.987 | normalized growth (S. cerevisiae deletion strains, locus YDR388W, stronger effect = lower value): 0.928 | normalized growth (S. cerevisiae deletion strains, locus YDR502C, strain sam2, stronger effect = lower value): 0.94 | normalized growth (S. cerevisiae deletion strains, locus YEL061C, strain CIN8, stronger effect = lower value): 0.97 | normalized growth (S. cerevisiae deletion strains, locus YER002W, strain NOP16, stronger effect = lower value): 0.954 | normalized growth (S. cerevisiae deletion strains, locus YER110C, stronger effect = lower value): 0.932 | normalized growth (S. cerevisiae deletion strains, locus YER155C, strain BEM2, stronger effect = lower value): 0.915 (active) | normalized growth (S. cerevisiae deletion strains, locus YER167W, strain BCK2, stronger effect = lower value): 0.943 | normalized growth (S. cerevisiae deletion strains, locus YGL078C, strain dbp3, stronger effect = lower value): 0.895 (active) | normalized growth (S. cerevisiae deletion strains, locus YGL086W, strain mad1, stronger effect = lower value): 0.985 | normalized growth (S. cerevisiae deletion strains, locus YGL248W, strain PDE1, stronger effect = lower value): 0.984 | normalized growth (S. cerevisiae deletion strains, locus YGR078C, strain PAC10, stronger effect = lower value): 0.986 | normalized growth (S. cerevisiae deletion strains, locus YGR135W, strain pre9, stronger effect = lower value): 0.933 | normalized growth (S. cerevisiae deletion strains, locus YGR252W, strain gcn5, stronger effect = lower value): 0.893 | normalized growth (S. cerevisiae deletion strains, locus YHR030C, strain SLT2, stronger effect = lower value): 0.941 | normalized growth (S. cerevisiae deletion strains, locus YHR079C, strain IRE1 (second series), stronger effect = lower value): 0.934 | normalized growth (S. cerevisiae deletion strains, locus YHR094C, strain hxt1, stronger effect = lower value): 0.921 (active) | normalized growth (S. cerevisiae deletion strains, locus YHR129C, strain ARP1, stronger effect = lower value): 0.952 | normalized growth (S. cerevisiae deletion strains, locus YHR200W, strain rpn10, stronger effect = lower value): 0.922 | normalized growth (S. cerevisiae deletion strains, locus YIL066C, strain RNR3, stronger effect = lower value): 0.983 | normalized growth (S. cerevisiae deletion strains, locus YIL073C, strain SPO22, stronger effect = lower value): 0.829 | normalized growth (S. cerevisiae deletion strains, locus YIL125W, strain kgd1, stronger effect = lower value): 0.861 (active) | normalized growth (S. cerevisiae deletion strains, locus YIR030C, strain dcg1, stronger effect = lower value): 0.918 (active) | normalized growth (S. cerevisiae deletion strains, locus YJL095W, strain BCK1, stronger effect = lower value): 1.01 | normalized growth (S. cerevisiae deletion strains, locus YJL134W, strain LCB3, stronger effect = lower value): 0.944 | normalized growth (S. cerevisiae deletion strains, locus YJL168C, strain set2, stronger effect = lower value): 0.94 | normalized growth (S. cerevisiae deletion strains, locus YJL187C, strain SWE1 (second series), stronger effect = lower value): 0.996 | normalized growth (S. cerevisiae deletion strains, locus YJR043C, strain POL32, stronger effect = lower value): 0.987 | normalized growth (S. cerevisiae deletion strains, locus YJR075W, strain HOC1, stronger effect = lower value): 1 | normalized growth (S. cerevisiae deletion strains, locus YKL009W, strain mrt4, stronger effect = lower value): 0.707 (active) | normalized growth (S. cerevisiae deletion strains, locus YKL068W, stronger effect = lower value): 0.873 (active) | normalized growth (S. cerevisiae deletion strains, locus YKL085W, strain MDH1 (second series), stronger effect = lower value): 0.848 (active) | normalized growth (S. cerevisiae deletion strains, locus YKL085W, strain MDH1, stronger effect = lower value): 0.848 (active) | normalized growth (S. cerevisiae deletion strains, locus YKL190W, strain CNB1, stronger effect = lower value): 0.967 | normalized growth (S. cerevisiae deletion strains, locus YKR001C, strain vps1, stronger effect = lower value): 0.934 | normalized growth (S. cerevisiae deletion strains, locus YLR039C, strain RIC1, stronger effect = lower value): 0.973 | normalized growth (S. cerevisiae deletion strains, locus YLR058C, strain SHM2, stronger effect = lower value): 0.964 | normalized growth (S. cerevisiae deletion strains, locus YLR102C, strain apc9, stronger effect = lower value): 0.93 | normalized growth (S. cerevisiae deletion strains, locus YLR262C, strain YPT6, stronger effect = lower value): 0.933 | normalized growth (S. cerevisiae deletion strains, locus YLR268W, strain sec22, stronger effect = lower value): 0.957 | normalized growth (S. cerevisiae deletion strains, locus YLR330W, strain CHS5, stronger effect = lower value): 0.927 | normalized growth (S. cerevisiae deletion strains, locus YLR342W, strain FKS1 (second series), stronger effect = lower value): 0.952 | normalized growth (S. cerevisiae deletion strains, locus YLR371W, strain rom2, stronger effect = lower value): 0.951 | normalized growth (S. cerevisiae deletion strains, locus YLR418C, strain cdc73, stronger effect = lower value): 0.901 | normalized growth (S. cerevisiae deletion strains, locus YML016C, strain PPZ1, stronger effect = lower value): 0.958 | normalized growth (S. cerevisiae deletion strains, locus YML032C, strain rad52, stronger effect = lower value): 0.968 | normalized growth (S. cerevisiae deletion strains, locus YML124C, strain tub3, stronger effect = lower value): 0.935 | normalized growth (S. cerevisiae deletion strains, locus YMR078C, strain ctf18, stronger effect = lower value): 0.903 (active) | normalized growth (S. cerevisiae deletion strains, locus YMR223W, strain ubp8, stronger effect = lower value): 0.945 | normalized growth (S. cerevisiae deletion strains, locus YMR263W, strain SAP30, stronger effect = lower value): 1.01 | normalized growth (S. cerevisiae deletion strains, locus YMR307W, strain GAS1, stronger effect = lower value): 0.945 | normalized growth (S. cerevisiae deletion strains, locus YNL067W, strain RPL9B, stronger effect = lower value): 0.998 | normalized growth (S. cerevisiae deletion strains, locus YNL128W, strain TEP1, stronger effect = lower value): 0.974 | normalized growth (S. cerevisiae deletion strains, locus YNL153C, strain GIM3, stronger effect = lower value): 1.03 and 0.971 | normalized growth (S. cerevisiae deletion strains, locus YNL175C, strain NOP13, stronger effect = lower value): 0.95 | normalized growth (S. cerevisiae deletion strains, locus YNL197C, strain WHI3, stronger effect = lower value): 0.949 | normalized growth (S. cerevisiae deletion strains, locus YNL224C, strain SQS1, stronger effect = lower value): 0.945 | normalized growth (S. cerevisiae deletion strains, locus YNL233W, strain BNI4, stronger effect = lower value): 1 | normalized growth (S. cerevisiae deletion strains, locus YNL250W, strain rad50, stronger effect = lower value): 0.851 (active) | normalized growth (S. cerevisiae deletion strains, locus YNL271C, strain bni1, stronger effect = lower value): 0.874 (active) | normalized growth (S. cerevisiae deletion strains, locus YNL298W, strain CLA4, stronger effect = lower value): 0.753 (active) | normalized growth (S. cerevisiae deletion strains, locus YNL307C, strain MCK1, stronger effect = lower value): 0.939 | normalized growth (S. cerevisiae deletion strains, locus YNL322C, strain KRE1, stronger effect = lower value): 0.968 | normalized growth (S. cerevisiae deletion strains, locus YNR052C, strain pop2, stronger effect = lower value): 0.949 | normalized growth (S. cerevisiae deletion strains, locus YOL006C, strain TOP1, stronger effect = lower value): 1.07 | normalized growth (S. cerevisiae deletion strains, locus YOL012C, strain htz1): 0.889 | normalized growth (S. cerevisiae deletion strains, locus YOL147C, strain pex11, stronger effect = lower value): 0.931 (active) | normalized growth (S. cerevisiae deletion strains, locus YOR061W, strain CKA2, stronger effect = lower value): 0.972 | normalized growth (S. cerevisiae deletion strains, locus YOR069W, strain VPS5, stronger effect = lower value): 0.958 | normalized growth (S. cerevisiae deletion strains, locus YOR083W, strain WHI5 (second series), stronger effect = lower value): 0.978 | normalized growth (S. cerevisiae deletion strains, locus YOR136W, strain idh2, stronger effect = lower value): 0.993 | normalized growth (S. cerevisiae deletion strains, locus YOR144C, strain elg1, stronger effect = lower value): 0.939 | normalized growth (S. cerevisiae deletion strains, locus YOR184W, strain ser1, stronger effect = lower value): 0.948 | normalized growth (S. cerevisiae deletion strains, locus YOR316C, strain cot1, stronger effect = lower value): 0.945 | normalized growth (S. cerevisiae deletion strains, locus YPL055C, strain LGE1, stronger effect = lower value): 1.01 and 1.02 | normalized growth (S. cerevisiae deletion strains, locus YPR119W, strain clb2, stronger effect = lower value): 0.924 (active) | normalized growth (S. cerevisiae deletion strains, locus YPR141C, strain kar3, stronger effect = lower value): 0.872 (active) | normalized growth (S. cerevisiae deletion strains, locus YPR163C, strain tif3, stronger effect = lower value): 0.925 | normalized growth (S. cerevisiae deletion strains, locus YPR167C, strain met16, stronger effect = lower value): 0.943 | normalized growth (S. cerevisiae deletion strains, strain wtn01, stronger effect = lower value): 0.967 | normalized growth (S. cerevisiae strains, strain wild type, stronger effect = lower value): 0.963

Reference: PubChem BioAssay AID1159580 (chemical genetic matrix, 2015)
